High-throughput results as filed in PubChem BioAssay.
Many of the other results were omitted from the sample, so hits are more common in it than they were.
IL1B secr inh: inhibitors of inflammasome signaling (IL-1 beta secretion). THP-1 LPS/ATP IL-1B secretion, AlphaLISA, 16 h; hits give low values. activity change, % at 57.5 µM. 4.7% of 360,000 active. AID 743279; in the data active = activity change below about -50%; inconclusive = mostly about -30% to -49%
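Secreted IL-1B measured by AlphaLISA bead assay after 16 h compound exposure of THP-1 cells; compounds (final up to 57.5 uM) added 1 h before LPS (250 ng/mL) and ATP (1.25 mM) stimulation; lower signal means less secretion.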
HT1080NT lethal: kills 2HG-producing HT-1080-NT fibrosarcoma cells; Potency, µM (doses to about 46.1 µM), without a hit: top-dose activity, negative = less viability, hits mostly cytotoxic; 1.6% of 360,000 active; AID 686970; HT-1080-NT fibrosarcoma viability, CellTiter-Glo ATP luminescence, 48 h;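 note: NT is the 2HG producing partner of a matched IDH1 knockdown line; potency is the fitted concentration of half-maximal effect; 0% = DMSO-treated cells and -100% = media-only wells without cells; nearly all actives have a fitted effect of over 55% in size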
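Viability of the 2HG-overproducing fibrosarcoma line after 48 hours of compound exposure at 37 degrees C was determined by luminescence with CellTiter-Glo, and concentration-effect curves were then fitted and categorized.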
HT1080 IDH1KD tx: kills HT-1080 cells with IDH1 knockdown; Potency, µM (series often up to 46.1 µM), without a hit: at the highest dose activity, negative = toxicity, actives largely listed as cytotoxic; 2% of 360,000 active; HT-1080 IDH1 knockdown viability, ATP luminescence, 48 h;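 note: potency is the fitted concentration of half-maximal effect; 0% = DMSO wells and -100% = cell-free medium wells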
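After a 2 h attachment period, IDH1KD HT-1080 cells took pin-transferred compound for 48 h at 37 °C; ATP-based luminescence after 10 min room-temperature reagent incubation reported viability.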
DT40 TDP1 CPT: growth inhibition of DT40 Tdp1-/-;hTDP1 cells with camptothecin (screen for TDP1 inhibitors) | chicken DT40 Tdp1-/-;hTDP1 cells + 20 nM CPT, ATP luminescence, 48 h | Potency, µM (highest dose often 46.2 µM), for inactives: at the top dose activity change, negative = growth inhibition, hits mostly inhibitors | 12% of 420,000 active | AID 686979; note: potency is the fitted concentration of half-maximal effect; nearly all actives have a fitted effect of over 55% in size
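Chicken DT40 Tdp1-/- cells stably complemented with human TDP1 were seeded at 400 cells/well in medium containing 20 nM camptothecin, exposed to pin-transferred compounds, and grown at 37 °C for at least 48 hr. Viability was read as ATP luminescence.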
ALOX12 inh: inhibitors of human 12S-lipoxygenase ALOX12; P18054; purified 12hLO, xylenol orange hydroperoxide absorbance; Potency, µM (highest dose often 108 µM), without a hit: top-dose activity change, negative = inhibition, most hits filed as inhibitors; 1.1% of 580,000 active; AID 1671190; note: potency is the fitted concentration of half-maximal effect
Target sequence (P18054 whole entry, looked up): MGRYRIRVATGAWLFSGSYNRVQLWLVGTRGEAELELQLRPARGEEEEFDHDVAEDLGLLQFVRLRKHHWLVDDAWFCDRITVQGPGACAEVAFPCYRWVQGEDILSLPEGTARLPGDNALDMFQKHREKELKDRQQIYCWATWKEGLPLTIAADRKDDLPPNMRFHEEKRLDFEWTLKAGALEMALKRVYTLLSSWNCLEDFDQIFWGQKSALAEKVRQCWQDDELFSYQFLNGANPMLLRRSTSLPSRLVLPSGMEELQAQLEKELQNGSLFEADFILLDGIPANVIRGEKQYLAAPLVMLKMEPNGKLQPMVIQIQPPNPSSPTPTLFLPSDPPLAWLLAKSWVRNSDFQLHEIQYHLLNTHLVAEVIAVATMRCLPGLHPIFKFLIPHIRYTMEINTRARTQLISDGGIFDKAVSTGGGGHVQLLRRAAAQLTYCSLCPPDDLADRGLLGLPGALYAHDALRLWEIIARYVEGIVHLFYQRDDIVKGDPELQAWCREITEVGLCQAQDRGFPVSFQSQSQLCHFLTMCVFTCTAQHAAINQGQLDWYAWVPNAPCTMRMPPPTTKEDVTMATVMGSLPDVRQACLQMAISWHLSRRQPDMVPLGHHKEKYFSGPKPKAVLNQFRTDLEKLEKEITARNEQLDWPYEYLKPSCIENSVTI
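Purified human 12hLO at 150 nM in 25 mM Hepes, 0.01% Triton X-100, pH 7.0, preincubated 15 min at room temperature with compound. Reaction started with 40 uM arachidonic acid, 30 min at room temperature. Hydroperoxide measured by Fe-xylenol orange, 573/405 nm absorbance ratio.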
TDP1 cell noCPT: qHTS for Inhibitors of human tyrosyl-DNA phosphodiesterase 1 (TDP1): qHTS in cells in absence of CPT | Potency, µM (highest dose often 46.2 µM), for the others: top-dose activity change, negative = growth inhibition, most hits filed as inhibitors | DT40 Tdp1-/- hTDP1 cells, no CPT, ATP luminescence, 48 h | 15% of 420,000 active; note: potency is the fitted concentration of half-maximal effect; nearly all actives have a fitted effect of over 55% in size
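DT40 Tdp1-/-;hTDP1 cells, no CPT (DMSO vehicle only), 400 cells/well; compounds pin-transferred; ≥48 hr, 37 °C; CellTiter-Glo 30 min RT dark, luminescence read.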
Starred values were filed as active, the others as inactive; [ ] = another dose, or the depositor's remark. Unless noted, calls come from the whole dose curve; as a rule, active = well fitted curve in the direction sought with a large enough effect; inconclusive = small, poorly fitted or top-dose-only effect, or another doubt; inactive = no such curve, though single readings can be large; an effect the other way counts as inactive or inconclusive. Unless noted, % is set by controls: 0 for no effect and ±100 for the full control effect.

Screening CCc1ccccc1NC(=O)c1ccc(S(=O)(=O)N2CCCC2)cc1 returned IL1B secr inh 3, HT1080NT lethal 10%, HT1080 IDH1KD tx -1%, DT40 TDP1 CPT 10%, ALOX12 inh -6% and TDP1 cell noCPT -11%.
`COc1ccc(C(CC(=O)N2CCCCC2)c2c(OC)cc(OC)c3ccc(=O)oc23)cc1` (stereo not drawn) gave IL1B secr inh -18, HT1080NT lethal -1%, HT1080 IDH1KD tx 7%, DT40 TDP1 CPT 21µM*, ALOX12 inh inconclusive and TDP1 cell noCPT inconclusive.
Screening COc1cccc(CNC(=O)[C@@H]2C[C@@H](O)CN2C2CCN(C(=O)c3cccs3)CC2)c1 returned ALOX12 inh -3%.
For CC(C)CC(c1nnnn1C(C)(C)C)N1CCN(Cc2ccccc2)CC1 (stereo not drawn) the results were IL1B secr inh -15, HT1080NT lethal 15%, HT1080 IDH1KD tx 7%, DT40 TDP1 CPT -8%, ALOX12 inh 10µM* and TDP1 cell noCPT inconclusive.
For O=C(NCCN1CCOCC1)c1cc(-c2ccco2)on1 the results were IL1B secr inh 3, HT1080NT lethal 4%, HT1080 IDH1KD tx 10%, DT40 TDP1 CPT 15µM*, ALOX12 inh 26% and TDP1 cell noCPT 15µM*.
Screening Cc1ccccc1Oc1ccc(NC(=O)C2CC=CCC2C(=O)O)cc1 (stereo not drawn) returned IL1B secr inh 0, HT1080NT lethal -5%, HT1080 IDH1KD tx -4%, DT40 TDP1 CPT 15µM*, ALOX12 inh 16% and TDP1 cell noCPT 6.5µM*.
CC(C)N1CCCC2(CCN(S(=O)(=O)c3cccc(F)c3)C2)C1=O (stereo not drawn) was read as ALOX12 inh 25%.
For Cc1nc(-c2ccc(OC3CCN(C(=O)NC(C)C)C3)cc2)no1 (stereo not drawn) the results were ALOX12 inh 31%.
For CC1=C/C(=N\NC(=S)NCc2ccccc2)CC1 the results were IL1B secr inh 11, HT1080NT lethal -10%, HT1080 IDH1KD tx 10%, DT40 TDP1 CPT 1.5µM*, ALOX12 inh 0% and TDP1 cell noCPT 1.3µM*.
Screening CCCCCCOc1ccccc1/C=C(\C#N)C(=O)c1ccccc1 returned ALOX12 inh -12%.
Screening COC(=O)N1c2ccccc2CCc2ccccc21 returned IL1B secr inh 4, HT1080NT lethal inconclusive, HT1080 IDH1KD tx inconclusive, DT40 TDP1 CPT 21µM*, ALOX12 inh inconclusive and TDP1 cell noCPT 16µM*.
Screening COCCNC(=O)CC(c1ccc(Cl)cc1)c1c[nH]c2ccc([N+](=O)[O-])cc12 (stereo not drawn) returned ALOX12 inh 7.1µM*.
Cc1nc(C(=O)NCCO)cc2c1[nH]c1ccccc12 was read as IL1B secr inh -4, HT1080NT lethal 0%, HT1080 IDH1KD tx 13%, DT40 TDP1 CPT 9%, ALOX12 inh 0% and TDP1 cell noCPT -6%.
For CCOc1ccc(NC(=O)CCCc2nc(-c3cccc(OC)c3)no2)cc1 the results were DT40 TDP1 CPT inconclusive, ALOX12 inh -5% and TDP1 cell noCPT 21µM*.
For C#CC(=O)N(c1ccc(OC)c(OC)c1)C(C(=O)NC1CCCC1)c1cccs1 (stereo not drawn) the results were IL1B secr inh -106*, HT1080NT lethal 0.12µM*, HT1080 IDH1KD tx 0.58µM*, DT40 TDP1 CPT 0.73µM*, ALOX12 inh -1% and TDP1 cell noCPT 0.65µM*.
For Cc1nc2c(-c3ccc(F)cc3)c(C)nn2c(C)c1CCC(=O)NCCN1CCOCC1 the results were IL1B secr inh 23, HT1080NT lethal 0%, HT1080 IDH1KD tx -3%, DT40 TDP1 CPT -7%, ALOX12 inh 1%[57.4 µM] and TDP1 cell noCPT -12%.
O=[N+]([O-])c1ccc(-c2cn3ccccc3n2)cc1 was read as IL1B secr inh inconclusive, HT1080NT lethal -2%, HT1080 IDH1KD tx 1%, DT40 TDP1 CPT inconclusive, ALOX12 inh 372% and TDP1 cell noCPT inconclusive.
For O=C1CCN(S(=O)(=O)c2ccccc2)CCCC(C(=O)NCCc2cccnc2)CCN1 (stereo not drawn) the results were ALOX12 inh 14%.
COc1cccc(/C=N/NC(=O)C(C)n2nc(C)c([N+](=O)[O-])c2C)c1O (stereo not drawn) was read as IL1B secr inh 37, HT1080NT lethal -27%, HT1080 IDH1KD tx inconclusive, DT40 TDP1 CPT 0.92µM*, ALOX12 inh 2% and TDP1 cell noCPT 1µM*.
CCN(CC)c1ccc(NC(=O)Nc2ccc(C(C)=O)cc2)cc1 was read as IL1B secr inh -12, HT1080NT lethal 4%, HT1080 IDH1KD tx 4%, DT40 TDP1 CPT -30%, ALOX12 inh -24% and TDP1 cell noCPT inconclusive.
COc1ccc(OC)c(NC(=O)CSC2=Nc3ccccc3C3=NC(CC(=O)NCc4ccc5c(c4)OCO5)C(=O)N23)c1 (stereo not drawn) was read as DT40 TDP1 CPT inconclusive, ALOX12 inh inconclusive and TDP1 cell noCPT 23µM*.
`CC1CCCCN1S(=O)(=O)c1ccc(C(=O)N(CCCN(C)C)c2nc3cc4c(cc3s2)OCO4)cc1` (stereo not drawn) gave IL1B secr inh inactive, HT1080NT lethal 4%, HT1080 IDH1KD tx -1%, DT40 TDP1 CPT -29%, ALOX12 inh 0% and TDP1 cell noCPT -7%.
`COc1ccc(-c2nc(CC3CCN(C(=O)c4ccnn4C)C3)no2)cc1` (stereo not drawn) gave ALOX12 inh 34%.
O=C1CN(CC(=O)Nc2c(Cl)cccc2Cl)CCN1 was read as ALOX12 inh 23%.
Screening O=C(O)c1ccc(/C=C2\SC(=S)N(Nc3ccccc3)C2=O)cc1 returned IL1B secr inh 44, HT1080NT lethal inconclusive, HT1080 IDH1KD tx 4.6µM*, DT40 TDP1 CPT 5%, ALOX12 inh -21% and TDP1 cell noCPT 0%.
CCOC(=O)C1=C(C)NC(=O)NC1c1cn(-c2ccccc2)nc1-c1ccc(OC(C)C)cc1 (stereo not drawn) was read as DT40 TDP1 CPT inconclusive, ALOX12 inh -7% and TDP1 cell noCPT 16µM*.
For COc1ccc(N2CCN(C(=O)c3cc(S(=O)(=O)N4CCCCCC4)ccc3OC)CC2)cc1 the results were IL1B secr inh -9, HT1080NT lethal 0%, HT1080 IDH1KD tx 3%, DT40 TDP1 CPT inconclusive, ALOX12 inh -6% and TDP1 cell noCPT 16µM*.
For CC(C)c1csc(CN2CCCC(CNC(=O)c3cccc4ccccc34)C2)n1 (stereo not drawn) the results were IL1B secr inh 31, HT1080NT lethal -4%, HT1080 IDH1KD tx -5%, DT40 TDP1 CPT 16µM*, ALOX12 inh 0% and TDP1 cell noCPT inconclusive.
Clc1ccccc1OCCCn1ccnc1 was read as IL1B secr inh 21, HT1080NT lethal -16%, HT1080 IDH1KD tx -10%, DT40 TDP1 CPT -20%, ALOX12 inh 0.35µM* and TDP1 cell noCPT -1%.
